Screening results: PubChem, National Center for Advancing Translational Sciences (NCATS)
Sampled rows, rich in hits. Any-hit rate of the full collection: about 10%.
JMJD2A Tudor – blocks the human JMJD2A Tudor domain. AlphaScreen JMJD2A-Tudor / H3K4me3 peptide binding. Potency, µM (series often up to 114 µM), without a hit: at the top dose activity change, negative = inhibition, actives largely listed as inhibitors. 390,000 tested, 4.4% active. AID 504339; note: potency is the fitted concentration of half-maximal effect; % is set by controls: 0 for no effect and ±100 for the full control effect; nearly all actives have a fitted effect of over 50% in size
HP1b chromo inh – HP1-beta chromodomain-methylated histone interaction inhibition; P83916; AlphaScreen HP1-beta / biotin-H3K9me3 peptide binding; 390,000 tested, 0.56% active; AID 540317; Potency, µM (doses to about 114 µM), without a hit: top-dose activity change, negative = inhibition, usual class: inhibitors; note: potency is the fitted concentration of half-maximal effect; nearly all actives have a fitted effect of over 70% in size
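AlphaScreen: HP1-beta (50 nM) preformed 30 min with biotin-H3(1-18)K9me3 peptide (50 nM) in PBS pH 7.4, 0.01% Tween-20. Compound added for 30 min at RT, then streptavidin donor/nickel chelate acceptor beads (10 ug/mL) for 30 min.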
G9a inh – G9a (human) methyltransferase inhibition; 350,000 tested, 8.8% active; Q96KQ7; AID 504332; Potency, µM (top dose mostly 102 µM), inactives show at the highest dose activity, negative = inhibition, hits mostly inhibitors; G9a H3K9 monomethylation, AlphaScreen, 2 h; note: potency is the fitted concentration of half-maximal effect; % is set by controls: 0 for no effect and ±100 for the full control effect; nearly all actives have a fitted effect of over 75% in size
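Methyltransferase reactions run at room temperature for 2 h (20 nM enzyme, 500 nM biotin-H3K9 peptide, 20 uM SAM) after a 15 min compound preincubation; product detected by AlphaScreen beads and anti-H3K9me1 antibody.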
Six1-Eya2 inh – inhibitors of human Six1/Eya2 interaction | Q15475+O00167 | AlphaScreen GST-Six1/His-Eya2 binding, biochemical; active compounds read low | activity change, % (no concentration beside the values) | 360,000 tested, 0.56% active | AID 651725; in the data active = activity change below about -65%; inconclusive = mostly about -30% to -63%; note: % is set by controls: 0 for no effect and ±100 for the full control effect
Target sequence (O00167 whole entry, looked up): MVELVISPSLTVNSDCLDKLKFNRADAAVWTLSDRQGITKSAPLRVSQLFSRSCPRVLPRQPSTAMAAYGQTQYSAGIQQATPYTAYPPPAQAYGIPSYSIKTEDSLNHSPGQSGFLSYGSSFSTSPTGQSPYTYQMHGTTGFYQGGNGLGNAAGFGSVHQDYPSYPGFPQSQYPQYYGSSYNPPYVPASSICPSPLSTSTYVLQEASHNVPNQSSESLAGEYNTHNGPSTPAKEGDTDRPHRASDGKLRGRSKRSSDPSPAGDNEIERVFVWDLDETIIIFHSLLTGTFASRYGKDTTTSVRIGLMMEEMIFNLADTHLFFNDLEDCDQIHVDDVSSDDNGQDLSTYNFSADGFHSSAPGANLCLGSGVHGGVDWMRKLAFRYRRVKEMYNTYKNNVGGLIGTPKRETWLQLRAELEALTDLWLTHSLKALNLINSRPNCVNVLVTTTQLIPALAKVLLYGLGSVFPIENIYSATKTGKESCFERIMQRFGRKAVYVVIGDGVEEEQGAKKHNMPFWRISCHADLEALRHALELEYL
Target sequence (Q15475 whole entry, looked up): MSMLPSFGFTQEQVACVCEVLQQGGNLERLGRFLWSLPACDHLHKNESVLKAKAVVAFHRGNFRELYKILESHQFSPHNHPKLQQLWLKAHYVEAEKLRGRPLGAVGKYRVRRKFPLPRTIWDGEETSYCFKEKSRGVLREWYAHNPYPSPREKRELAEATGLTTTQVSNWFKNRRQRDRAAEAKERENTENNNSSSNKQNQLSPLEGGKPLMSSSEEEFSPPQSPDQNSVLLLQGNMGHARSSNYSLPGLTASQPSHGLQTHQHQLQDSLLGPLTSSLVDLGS
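Six1/Eya2 binding was read as AlphaScreen signal after compounds were pinned into GST-Six1 plus His-tagged Eya2 (5X stock 250/500 nM) in pH 8.0 Tris/NaCl/TCEP buffer, beads added, then incubated 1 h, 37 C, dark.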
BAZ2B block – blocks human BAZ2B. Q9UIF8. AlphaScreen BAZ2B-H3K14Ac peptide displacement. Potency, µM (highest dose often 114 µM), for the others: at the highest dose activity change, negative = inhibition, actives largely listed as inhibitors. 360,000 tested, 4.4% active. AID 504333; note: potency is the fitted concentration of half-maximal effect; % is set by controls: 0 for no effect and ±100 for the full control effect; nearly all actives have a fitted effect of over 60% in size
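AlphaScreen displacement: compounds (up to 110uM) incubated 30 min at room temperature with a preformed 50 nM BAZ2B/50 nM biotinylated H3K14Ac peptide complex in PBS pH 7.4 with Tween-20. Donor and acceptor beads at 10 ug/mL final added, 20 min light-protected before reading.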
CtBP-E1A blk – CtBP/E1A binding inhibition | AID 651724 | activity change, % (no concentration beside the values) | AlphaScreen GST-E1A/His-CtBP binding, 1536-well; active compounds read low | 340,000 tested, 0.49% active; in the data active = activity change below about -65%; inconclusive = mostly about -30% to -63%; note: % is set by controls: 0 for no effect and ±100 for the full control effect
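Protein mix (5X: 125 nM each GST-E1A, His-CtBP) was incubated with pinned compound 2 h at 37 deg C in dark, in 50 mM Tris pH 8.0 buffer with 300 mM NaCl. Glutathione donor and nickel acceptor beads followed; AlphaScreen signal read after 1 h.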
* marks the source's active call; other numbers are inactive results; [ ] = dose if it differs, or a comment. Unless noted, calls come from the whole dose curve; as a rule, active = well fitted inhibition curve with a large enough effect; inconclusive = small, poorly fitted or top-dose-only effect; inactive = no such curve, though single readings can be large or run the other way.

How did O=C(CN1CCN(S(=O)(=O)c2ccccc2)CC1)Nc1cccc(C(F)(F)F)c1 do in these assays?
JMJD2A Tudor: 79µM*; HP1b chromo inh: -10%; G9a inh: 20%[59 µM]; Six1-Eya2 inh: 0; BAZ2B block: 20%; CtBP-E1A blk: 3

Results for CSCC[C@H](NC(=O)[C@@H]1Cc2ccccc2CN1)C(=O)NC1CCCCC1 ?
JMJD2A Tudor: -8%; HP1b chromo inh: 30%; G9a inh: 25µM*; Six1-Eya2 inh: 2; BAZ2B block: -32%; CtBP-E1A blk: -14

How did COc1ccc2c(c1)C(NC(C)=O)C(=O)N2C (stereo not given) do in these assays?
JMJD2A Tudor: -3%; HP1b chromo inh: 62%; G9a inh: inconclusive; Six1-Eya2 inh: -1; BAZ2B block: -2%; CtBP-E1A blk: 15

How did Cc1ccc(NC(=S)N=Nc2c(O)n(C)c3ccc(S(=O)(=O)N4CCOCC4)cc23)cc1C do in these assays?
JMJD2A Tudor: -15%; HP1b chromo inh: 2%; G9a inh: -21%; Six1-Eya2 inh: 0; BAZ2B block: -34%; CtBP-E1A blk: -8

Results for CCCCCCCC/C=C\CCCCCCCC(=O)O ?
JMJD2A Tudor: 89µM*; HP1b chromo inh: 86%; G9a inh: 28%[59 µM]; Six1-Eya2 inh: 9; BAZ2B block: -23%; CtBP-E1A blk: -1

How did CN1CCC(=O)N(C(CSc2ccc(Br)cc2)c2ccccc2)CC1 (stereo not given) do in these assays?
JMJD2A Tudor: -31%; HP1b chromo inh: 7%

Results for CCc1cccc(OCCCN2C(=O)NC(C)(C)C2=O)c1 ?
JMJD2A Tudor: 11%; HP1b chromo inh: 27%; G9a inh: 15%; Six1-Eya2 inh: 1; BAZ2B block: -2%; CtBP-E1A blk: 6

Results for Cc1ccc(N2CCN(C(=S)c3ccc(-c4cccc([N+](=O)[O-])c4)o3)CC2)cc1 ?
JMJD2A Tudor: inconclusive; HP1b chromo inh: inconclusive; G9a inh: 8.9µM*; Six1-Eya2 inh: -19; BAZ2B block: inconclusive

What do the screens show for `O=C(/C(=C/O)N=Nc1ccc(Cl)cc1)c1ccncc1`?
JMJD2A Tudor: inconclusive; HP1b chromo inh: -50%; G9a inh: 17%[0.501 µM]; Six1-Eya2 inh: -19; BAZ2B block: 32µM*; CtBP-E1A blk: -8

How did Cc1c(S(=O)(=O)c2ccccn2)c(N)n(Cc2cccc(Cl)c2)c1C do in these assays?
JMJD2A Tudor: -25%; HP1b chromo inh: 37%; G9a inh: 28µM*; Six1-Eya2 inh: 0; BAZ2B block: -30%

How did CCOC(=O)c1sc(NC(=O)c2ccccc2)cc1C do in these assays?
JMJD2A Tudor: -2%; HP1b chromo inh: 29%; G9a inh: -17%; Six1-Eya2 inh: 2; BAZ2B block: -1%; CtBP-E1A blk: 11

How did O=C(Nc1ccc(Nc2ccccc2)cc1)c1ccc(Br)o1 do in these assays?
JMJD2A Tudor: 40µM*; HP1b chromo inh: inconclusive; G9a inh: 35µM*; Six1-Eya2 inh: -24; BAZ2B block: 22µM*; CtBP-E1A blk: -29

How did Cc1nn(S(=O)(=O)c2ccc(F)cc2)c(C)c1S(=O)(=O)N1CCCCC1 do in these assays?
JMJD2A Tudor: -27%; HP1b chromo inh: 51%; G9a inh: 22%[0.501 µM]; Six1-Eya2 inh: 8; BAZ2B block: -2%; CtBP-E1A blk: 4

How did Cc1ccc(C)c(OCC(O)CN2CCN(CCN3C(=O)c4cccc5cccc(c45)C3=O)CC2)c1 (stereo not given) do in these assays?
JMJD2A Tudor: inconclusive; HP1b chromo inh: -38%; G9a inh: inconclusive; Six1-Eya2 inh: inconclusive; BAZ2B block: 50µM*; CtBP-E1A blk: -26
